ERK AVP block: inhibitors of vasopressin-stimulated ERK signaling pathway | HEK293-V1b, vasopressin-stimulated pERK AlphaScreen | Potency, µM (doses to about 57.5 µM), without a hit: at the highest dose activity, negative = inhibition, usual class: inhibitors | 72,000 tested, 0.99% active | AID 995; also: % is scaled to controls: 0 for no effect and ±100 for the full control effect; nearly all actives have a fitted effect of over 55% in size
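HEK293 cells stably expressing V1b receptor, preincubated 30 min at 37 °C with compound, then stimulated 5 min with 25 nM vasopressin. Phospho-ERK by AlphaScreen SureFire after 5 h RT; normalized to DMSO and vasopressin; AC50 by Hill fit.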
TSHR ag: TSH receptor (human) agonism; AID 926; P16473; Potency, µM (highest dose often 57.1 µM), for the others: top-dose activation, actives largely listed as activators; HEK293-CNG-TSHR cells (CNG channel as cAMP sensor), membrane potential dye, cAMP; 73,000 tested, 0.48% active; active = well fitted activation curve with a large enough effect in the main read-out, with a control signal flat, not every such curve was filed as active; inconclusive = small, poorly fitted or top-dose-only effect, or a change in a side signal; inactive = no such curve, though single readings can be large or run the other way; % of control where 0% means no effect;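 also: the control signal comes from parental cells without the receptor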
Target sequence (P16473 whole entry, looked up): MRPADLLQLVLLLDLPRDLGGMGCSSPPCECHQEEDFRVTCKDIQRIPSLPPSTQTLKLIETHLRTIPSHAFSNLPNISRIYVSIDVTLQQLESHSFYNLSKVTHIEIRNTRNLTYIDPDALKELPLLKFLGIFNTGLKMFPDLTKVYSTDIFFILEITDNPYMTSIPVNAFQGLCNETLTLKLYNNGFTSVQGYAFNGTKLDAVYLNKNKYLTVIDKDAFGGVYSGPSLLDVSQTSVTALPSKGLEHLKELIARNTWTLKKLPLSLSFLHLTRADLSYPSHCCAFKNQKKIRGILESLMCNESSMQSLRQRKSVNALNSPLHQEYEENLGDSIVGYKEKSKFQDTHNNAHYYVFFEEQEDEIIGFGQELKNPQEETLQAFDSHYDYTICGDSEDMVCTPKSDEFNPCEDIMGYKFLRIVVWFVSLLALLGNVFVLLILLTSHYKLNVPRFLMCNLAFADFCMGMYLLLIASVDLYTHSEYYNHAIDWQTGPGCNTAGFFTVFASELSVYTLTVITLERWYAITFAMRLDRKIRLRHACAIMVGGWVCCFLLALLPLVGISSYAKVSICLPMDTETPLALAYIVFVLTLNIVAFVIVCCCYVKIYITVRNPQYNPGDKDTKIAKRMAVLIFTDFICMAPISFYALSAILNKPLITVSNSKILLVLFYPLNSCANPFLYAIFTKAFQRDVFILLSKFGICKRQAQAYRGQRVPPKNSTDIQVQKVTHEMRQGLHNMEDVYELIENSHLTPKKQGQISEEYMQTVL
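cAMP rise detected as CNG-channel membrane depolarization by fluorescent dye (emission 590 nm), 30 min after compound, following 60 min dye loading containing 100 uM RO 20-1724 at room temperature. Cells: TSHR/CNG HEK 293, with parental CNG HEK 293 as control.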
CRE-bla Fsk: CRE-bla signaling modulation under forskolin stimulation; AID 662; 71,000 tested, 2.5% active; Potency, µM (doses to about 38.2 µM), without a hit: top-dose activity change, negative = inhibition, most hits filed as activators; CHO CRE-bla reporter (cAMP response element driving beta-lactamase), forskolin EC10, beta-lactamase ratio; active = well fitted activation curve with a large enough effect in the signal ratio, with a control signal flat, not every such curve was filed as active; inconclusive = small, poorly fitted or top-dose-only effect, or effect the other way, or a change in a side signal; the % refers to the signal ratio; also: % of control where 0% means no effect
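Modulation of forskolin signalling: compounds in titration series added with EC10 NKH 477 to CHO cells carrying a CRE-driven beta-lactamase reporter, 3 h, 37C. CCF4 FRET ratio (460/530 nm, ex 405 nm) gives %activity and AC50.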
Tau fil binding: binders of human tau filaments | P10636 | recombinant tau filaments, thioflavin S fluorescence, 15 h; filaments grown with octadecylsulfate alongside compound | Potency, µM (series often up to 57.1 µM), inactives show top-dose activity change, negative = inhibition | 71,000 tested, 2% active | AID 596;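 also: % is scaled to controls: 0 for no effect and ±100 for the full control effect; actives lower thioflavin S fluorescence by blocking filaments or displacing dye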
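His-tagged recombinant human tau (exons 2, 3, 10; 1 uM final) fibrillized with 30 uM sodium octadecylsulfate, 15 h at 37 C, in pH 7.4 HEPES buffer with 10 uM thioflavine S and 5 mM DTT. Reduced ThS fluorescence (450/510 nm) marks activity.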
HEK293 cAMP ctrl: counter-screen for TSHR agonists: cAMP increase in parental HEK293; parental HEK293 CNG cAMP sensor, membrane potential fluorescence; Potency, µM (top dose mostly 57.1 µM), for the others: at the highest dose activation, most hits filed as activators; 73,000 tested, 2.5% active; also: % of control where 0% means no effect; nearly all actives have a fitted effect of over 55% in size
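Counterscreen for endogenous-receptor signalling: CNG-channel HEK 293 cells report cAMP rise by membrane depolarization. After 60 min dye equilibration with 100 uM RO 20-1724, compounds incubated 30 min before bottom-read fluorescence at 590 nm.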
Active calls of the source: *; [ ] = dose if it differs, or a comment. Compounds with a hit are over-represented: about 7.6% of the library has one in this group of screens. Unless noted, calls follow the shape of the dose curve; as a rule, active = well fitted curve in the direction sought with a large enough effect; inconclusive = small, poorly fitted or top-dose-only effect, or another doubt; inactive = no such curve, though single readings can be large; an effect the other way counts as inactive or inconclusive. Potency is read from the fitted curve at half-maximal effect.

Results for COc1ccc2oc(-c3ccccc3)c(OC)c(=O)c2c1 ?
ERK AVP block: 11%; TSHR ag: inconclusive; CRE-bla Fsk: 9%; Tau fil binding: inconclusive; HEK293 cAMP ctrl: 40µM*

Results for CCOc1cc(CNc2ccc3[nH]c(=O)[nH]c3c2)ccc1OCC(=O)NC(C)(C)C ?
ERK AVP block: -28%; TSHR ag: 0%; CRE-bla Fsk: -3%; Tau fil binding: inconclusive; HEK293 cAMP ctrl: -11%

Results for Cc1cccc(OCCCCc2c(C)n[nH]c2C)c1C ?
ERK AVP block: inconclusive; TSHR ag: 24%; CRE-bla Fsk: inconclusive; Tau fil binding: 16µM*; HEK293 cAMP ctrl: 28%

What do the screens show for `CCOC(=O)C1CCCN(C(=O)c2cc3nc(-c4cccc(OC)c4)cc(C(F)(F)F)n3n2)C1` (stereo not given)?
ERK AVP block: 16µM*; TSHR ag: 14%; CRE-bla Fsk: -17%; Tau fil binding: -26%; HEK293 cAMP ctrl: 17%

How did c1cncc(Nc2nc(-c3cccnc3)cs2)c1 do in these assays?
ERK AVP block: inconclusive; TSHR ag: -18%; CRE-bla Fsk: inconclusive; Tau fil binding: 6%; HEK293 cAMP ctrl: -16%

What do the screens show for `O=C(O)CSc1cc(-c2ccccc2)nc2ccccc12`?
ERK AVP block: 1%[11.5 µM]; TSHR ag: 2%[11.4 µM]; CRE-bla Fsk: -2%[7.6 µM]; Tau fil binding: -2%[11.4 µM]; HEK293 cAMP ctrl: 16%[11.4 µM]

Results for COC(=O)c1sccc1NC(=O)c1ccc2c(c1)OCO2 ?
ERK AVP block: -2%; TSHR ag: -5%; CRE-bla Fsk: inconclusive; Tau fil binding: inactive; HEK293 cAMP ctrl: 12%

How did CCc1cc2c(nc1CC)CCN(CC/C(C)=N/O[C@@H](C)c1cn([C@H](CO)Cc3ccccc3)nn1)C2 do in these assays?
ERK AVP block: 15%[11.5 µM]; TSHR ag: -4%[11.4 µM]; HEK293 cAMP ctrl: 7%[11.4 µM]

How did COc1ccc(-c2c3c(=O)n(C)c(=O)n(C)c3cn2C2CCCCC2)cc1 do in these assays?
ERK AVP block: 16µM*; CRE-bla Fsk: 8%; Tau fil binding: 10%; HEK293 cAMP ctrl: 26%

Results for CCc1nnc(NC(=O)CSc2nnc(-c3ccc(O)cc3)n2-c2ccccc2)s1 ?
ERK AVP block: -20%; TSHR ag: 6%; CRE-bla Fsk: 5%; Tau fil binding: -10%; HEK293 cAMP ctrl: 3%

What do the screens show for `COc1cc(C(=O)Oc2ccccc2N)cc(OC)c1OC`?
ERK AVP block: -12%; TSHR ag: 3.2µM*; CRE-bla Fsk: inconclusive; Tau fil binding: -18%[11.4 µM]; HEK293 cAMP ctrl: -1%[11.4 µM]

What do the screens show for `CO[C@@H]1COC(=O)[C@H](C)NC(=O)C/C=C\[C@@H](C)[C@@H](NS(=O)(=O)c2ccc(C)cc2)COC(=O)C/C=C\[C@@H]1C`?
ERK AVP block: 26%[11.5 µM]; TSHR ag: 16%[11.4 µM]; HEK293 cAMP ctrl: -1%[11.4 µM]

What do the screens show for `COC1CCC(C(=O)c2ccc3nc4c(cc3c2)CCCO4)CC1` (stereo not given)?
ERK AVP block: -17%; TSHR ag: 15%; HEK293 cAMP ctrl: 20%

Results for CC[C@H](C)N(C)C(=O)c1cc2ccccc2c(-c2ccccc2Cl)n1 ?
ERK AVP block: -15%; TSHR ag: 25µM*; CRE-bla Fsk: -22%; Tau fil binding: inconclusive; HEK293 cAMP ctrl: inconclusive

What do the screens show for `COc1ccc(-c2cc(C(=O)N/N=C/c3ccc(OC)c(OC)c3)[nH]n2)cc1`?
TSHR ag: -1%; HEK293 cAMP ctrl: -2%

Results for C=C(C)COc1ccc(-c2ncncc2Oc2ccc(OC)cc2)c(O)c1 ?
ERK AVP block: 6%; CRE-bla Fsk: -9%; Tau fil binding: 20µM*; HEK293 cAMP ctrl: 13%

What do the screens show for `COc1cc(/C=C\c2ccc(OC)cc2OC)cc(OC)c1`?
ERK AVP block: 23%; TSHR ag: inconclusive; CRE-bla Fsk: 2µM*; Tau fil binding: inconclusive; HEK293 cAMP ctrl: inconclusive

Results for COc1ccc(CNc2ncncc2-c2ccccc2C(F)(F)F)c(OC)c1 ?
ERK AVP block: 13%; TSHR ag: inconclusive; CRE-bla Fsk: 19%; Tau fil binding: -8%; HEK293 cAMP ctrl: inconclusive

What do the screens show for `COc1ccc2[nH]cc(CCNc3ncncc3-c3cccc(NS(C)(=O)=O)c3)c2c1`?
ERK AVP block: -7%; TSHR ag: 7%; CRE-bla Fsk: 21%; Tau fil binding: -8%; HEK293 cAMP ctrl: -11%

How did COC(=O)c1cn(NC(=O)C2CCCCC2)c(=O)c2ccccc12 do in these assays?
ERK AVP block: 6%; TSHR ag: inconclusive; CRE-bla Fsk: inconclusive; Tau fil binding: -5%; HEK293 cAMP ctrl: 13µM*

Results for CCOC(=O)SC1=N/C(=C\c2ccc(N(C)C)cc2)C(=O)S1 ?
ERK AVP block: inconclusive; TSHR ag: 6%; CRE-bla Fsk: 2%; Tau fil binding: 3.2µM*; HEK293 cAMP ctrl: -5%

How did N#CCCn1c(=O)c(-c2ccc(Cl)cc2)nc2cnc(N3CCOCC3)nc21 do in these assays?
ERK AVP block: -11%; TSHR ag: 4%; CRE-bla Fsk: 5µM*; Tau fil binding: 35%; HEK293 cAMP ctrl: -9%

Results for COc1ccc(OC)c(NC(=O)CSc2nc3ccccc3c(=O)n2CCNC(C)=O)c1 ?
ERK AVP block: -19%; TSHR ag: 13%; CRE-bla Fsk: 10µM*; Tau fil binding: -3%; HEK293 cAMP ctrl: 3%

Results for CN(C)c1ncnc2ccc(-c3ccccc3C(F)(F)F)cc12 ?
ERK AVP block: inconclusive; TSHR ag: inconclusive; CRE-bla Fsk: inconclusive; Tau fil binding: 4%; HEK293 cAMP ctrl: inconclusive

How did CC1CCN(C(=O)CSc2nc3ccccc3[nH]2)CC1 do in these assays?
ERK AVP block: inconclusive; TSHR ag: 6%; CRE-bla Fsk: 1%; Tau fil binding: -18%; HEK293 cAMP ctrl: 4%

How did C[C@@H]1O[C@@H](n2cc(F)c(=O)[nH]c2=O)[C@H](O)[C@@H]1O do in these assays?
ERK AVP block: 14%; CRE-bla Fsk: inconclusive; Tau fil binding: 8%; HEK293 cAMP ctrl: 16%

How did CN(Cc1ccccc1)c1nc2c(c(=O)[nH]c(=O)n2C)n1CCOc1ccccc1 do in these assays?
ERK AVP block: 13µM*; TSHR ag: 20%; CRE-bla Fsk: 5µM*; Tau fil binding: -7%; HEK293 cAMP ctrl: 0%

What do the screens show for `Cc1cccc(Cc2c(C)nc3nc(SCC(=O)NCc4ccco4)nn3c2C)c1`?
ERK AVP block: 5%; TSHR ag: inconclusive; CRE-bla Fsk: -19%; Tau fil binding: 23%; HEK293 cAMP ctrl: 10µM*

Results for CC1(c2ccncc2)Nc2ccccc2-c2nc3ccccc3n21 (stereo not given) ?
ERK AVP block: 7%; TSHR ag: 25µM*; CRE-bla Fsk: -20%; Tau fil binding: -28%; HEK293 cAMP ctrl: 6%

High-throughput results: PubChem BioAssay, National Center for Advancing Translational Sciences (NCATS)
